# Experimental data reported in PubChem BioAssay AID651954 (NMMLSC, 2012).
# Screen size: about 1,500 compounds; about 160 (11%) were called active. Cut-off read from the data, not from the text of the source: active = inhibition above about 60%; inactive = the rest. These entries were drawn from the full list.
# Assay: blockers of LAMP-1 surface exposure, TALL-104 – TALL-104 cells, flow cytometry, Cherry Pick01, confirmation (AID 651954);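 note: 0% = stimulated vehicle wells and 100% = unstimulated wells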
# Details: LAMP-1 externalization, at 10 µM, hits give high values, stimulated with PMA plus thapsigargin
row,SMILES,inhibition
1,Cc1ccc(-c2ccnc3nc(Sc4ncc(C(F)(F)F)cc4Cl)nn23)cc1,-4.56% (inactive)
2,Cc1cccc2sc(N(CCCN(C)C)C(=O)CCS(=O)(=O)c3ccccc3)nc12,7.86% (inactive)
3,COc1ccc(C2CC(c3cccs3)=NN2c2nc(C)c(C(C)=O)s2)cc1OC (stereo unspecified),73.4% (active)
4,CCCCC[C@H](C)N1C[C@@H](COCc2ccccc2)Oc2cc(N3CC[C@@H](N(C)C)C3)ccc2S1(=O)=O,16.6% (inactive)
5,CCOC(=O)C1(CCOc2ccccc2)CCN(Cc2ccc(C#CCCO)cc2)CC1,-4.45% (inactive)
6,Brc1ccccc1C1Nc2cccc3cccc(c23)N1,106% (active)
7,COc1ccc(CCNCc2c(-c3ccccc3)n(C)c3ccccc23)cc1,6.74% (inactive)
8,COc1ccc(-c2csc(Nc3ccc(O)cc3)n2)cc1,-6.12% (inactive)
9,CS(=O)(=O)N(CC(O)Cn1c2ccccc2c2ccccc21)c1cccc2ccccc12 (stereo unspecified),5.69% (inactive)
10,COc1ccc(-c2cc(NC=O)c3ncc(-c4ccccc4)n3c2)cc1OC,80.3% (active)
11,Cc1oc(-c2ccccc2Cl)[n+]([O-])c1C,-3.08% (inactive)
12,COc1cccc(NC(=O)C2C(c3ccccc3)C2(Cl)Cl)c1 (stereo unspecified),0.14% (inactive)
13,O=C(Nc1ccccc1)c1cccnc1Nc1ccccc1,-4% (inactive)
14,Cc1cccc(-c2nc3ccc(C(=O)NCCN4CCN(C)CC4)cc3nc2-c2cccc(C)c2)c1,2.79% (inactive)
15,COc1ccc(Oc2cn[nH]c2-c2ccc(OC)cc2O)cc1,-11.7% (inactive)
16,C=CCn1c(SCc2csc(C)n2)nc2scc(-c3ccc(C)o3)c2c1=O,-12.8% (inactive)
17,CC1CCN(c2ccc([N+](=O)[O-])cc2C(N)=O)CC1,-4.56% (inactive)
18,COc1cccc(CN(C)CC2CCCN(CCc3ccc(Cl)cc3)C2)c1OC (stereo unspecified),-10.6% (inactive)
19,CC(C)Cn1cnc2c(SCc3ccc(Cl)cc3)nc(N)nc21,-12.1% (inactive)
20,COc1cccc(CNc2nc(C(F)(F)F)nc3ccccc23)c1,-14.3% (inactive)
21,CCOC(=O)C1(CCOc2ccccc2)CCN(Cc2cc(OC)c(O)cc2Cl)CC1,-6.73% (inactive)
22,COc1cccc(CNc2nc(NCc3ccccc3OC)nc3ccsc23)c1,35.8% (inactive)

row,SMILES,inhibition
1,Nc1c(C(=O)c2cccs2)sc2nsc(SCCN3CCCCC3)c12,22% (inactive)
2,COc1ccccc1C1=Nc2cccc3cccc(c23)N1,-15.4% (inactive)
3,O=C(Nc1ccc(Cl)cc1)Nc1nnc(/C=C/c2ccccc2)s1,-2.86% (inactive)
4,O=C(NC(=O)c1ccccc1N1CCCCC1)Nc1ccc(Br)cc1,-13.3% (inactive)
5,COc1cccc(CN(C)CC(O)COC(c2ccccc2)c2ccccc2C)c1 (stereo unspecified),-4.22% (inactive)
6,O=C(COc1ccc(Cl)cc1)N1CCN(c2cccc(C(F)(F)F)c2)CC1,5.85% (inactive)
7,CC(=O)C[C@@H](O)CC(=O)[C@H]1OC(=O)CCCCCCc2ccccc21,-13.1% (inactive)
8,CCCC(=O)Nc1nc2ccc(NC(=O)c3c(F)c(F)c(OC)c(F)c3F)cc2s1,-1.52% (inactive)
9,O=S(=O)(c1ccccc1)N(Cc1cccc(F)c1)c1ccccc1,-7.22% (inactive)
10,Cc1cccc(N(CC(=O)Nc2ccc(-c3nc4ccc(C)cc4s3)cc2)S(C)(=O)=O)c1,29% (inactive)
11,CCN1C(=O)[C@H]2[C@@H](c3ccc(-c4ccc(F)cc4)cc3)N[C@@](Cc3ccccc3)(C(=O)OC)[C@H]2C1=O,-2.41% (inactive)
12,CCCCc1ccc(NC(=S)NCCCN2CCOCC2)cc1,-11.7% (inactive)
13,CC(CC(=O)Nc1cc(C(F)(F)F)ccc1Cl)c1ccccc1 (stereo unspecified),0.82% (inactive)
14,Oc1ccccc1-c1cc(-c2ccc(Cl)cc2)n[nH]1,-11.6% (inactive)
15,COC(=O)[C@H](Cc1ccccc1)NC(=O)[C@@H]1C[C@H]1[C@@H](NC(=O)OCc1ccccc1)c1ccccc1,48% (inactive)
16,COc1ccc2sc(-c3ccc(N(C)C)cc3)c(-c3ccc4cc[nH]c4c3)c2c1,-13.7% (inactive)
17,CCOc1ccc(Cl)cc1-c1cc(C(=O)NCc2cccs2)[nH]n1,66.4% (active)
18,O=S(=O)(Nc1ccc(O)c2ccccc12)c1ccc(OC(F)(F)F)cc1,-11.4% (inactive)
19,COc1ccccc1N1CCN(c2ncnc3sc(C)c(-c4ccccc4)c23)CC1,-3.66% (inactive)
20,Cc1cccc(N2CCC(NCc3c(C(=O)N4CCCCC4)nc4c(C)cccn34)CC2)c1,-4.45% (inactive)
21,COc1ccc(OC)c(NC(=O)CN(C)CCOc2ccc(Br)cc2)c1,-14.9% (inactive)
22,CN1CCN(C2Cc3ccc(Cl)cc3Sc3ccc(F)cc32)CC1 (stereo unspecified),15% (inactive)

row,SMILES,inhibition
1,Cc1ccccc1CN1C[C@@H]2C[C@@H](c3cn(C)nc3-c3ccccc3)N3CCC[C@@]23C1=O,-13.4% (inactive)
2,CCOC(=O)C1(C)CCCN(C(=O)c2ccc(F)c(Cl)c2)C1 (stereo unspecified),-12.7% (inactive)
3,Cn1sc(=O)c2cc(S(=O)(=O)NC3CC3)ccc21,79.8% (active)
4,COc1cccc(COc2ccc(N(C)S(=O)(=O)c3ccccc3)cc2)c1,-7.06% (inactive)
5,CC(C)c1ccccc1OCC(O)CN(CC(O)COc1cccc2ccccc12)C(C)C (stereo unspecified),87.3% (active)
6,CCCC(C(=O)n1nc(C)cc1C)C(NS(=O)(=O)c1ccc(C)cc1)c1ccccc1 (stereo unspecified),1.32% (inactive)
7,O=C(NCc1ccccc1)C(c1ccccc1)N(C(=O)c1csnn1)c1ccc(F)cc1 (stereo unspecified),-12.2% (inactive)
8,COc1ccc(-c2cc(C(=O)N(C)Cc3ccccc3)c3ccccc3n2)cc1,-6.15% (inactive)
9,COc1ccc(-c2oc3ncnc(NCCCO)c3c2-c2ccc(OC)cc2)cc1,-0.03% (inactive)
10,CC(=O)Nc1ccc(-c2csc(NC(=O)Nc3ccccc3)n2)cc1,55.2% (inactive)
11,CCc1ccc(-c2cc3c(=O)n(CC(=O)NCCCN4CCN(Cc5ccccc5)CC4)nc(C)n3n2)cc1,34.9% (inactive)
12,COc1ccccc1CN1CCN(C(c2ccccc2)c2ccccc2)CC1,-12.1% (inactive)
13,COc1ccc(-c2cn[nH]c2-c2ccc(OC)cc2)cc1,2.16% (inactive)
14,OCCNc1nc(Nc2ccc(Cl)c(Cl)c2)nc2ccccc12,-11.3% (inactive)
15,COc1ccc(CCNC(=O)C2CC3Cn4c(nc5cc(C)c(C)cc54)C3N2C)cc1 (stereo unspecified),-13.9% (inactive)
16,Cc1nc(-c2ccc(Cl)cc2)sc1C1(C)CC(c2ccc(Br)cc2)=NO1 (stereo unspecified),-3.75% (inactive)
17,CS(=O)(=O)N(Cc1ccc(Cl)cc1)c1ccc(C(=O)NCCSCc2ccco2)cc1,17.9% (inactive)
18,COc1ccc(CC(N)c2csc(NC(=O)Nc3ccc(C(C)C)cc3)n2)cc1 (stereo unspecified),11.2% (inactive)
19,Cc1cnc(C(=O)OCc2c(C)cc(C(C)(C)C)cc2C)cn1,-3.52% (inactive)
20,CN(C)CCNC(=O)c1ccc(-c2cn3c(-c4ccc(Oc5ccccc5)cc4)cnc3cn2)cc1,87.2% (active)
21,Cc1ccc(NC(=O)c2cc(-c3ccc(C)o3)nc3ccccc23)nc1,-10.9% (inactive)
22,CN(c1ccccc1)S(=O)(=O)c1ccc(C(=O)NCCc2ccccc2)cc1,-3.54% (inactive)
